High-throughput results as filed in PubChem.
Cruzain noTriton = cruzain (T. cruzi) inhibition without detergent; P25779; purified cruzain, Z-FR-AMC fluorescence, no detergent; Potency, µM, for inactives: max response, negative = inhibition, actives largely listed as inhibitors; actives 2.3% (n = 200,000);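 further: plate controls were enzyme without inhibitor for no effect and buffer without enzyme for full effect; nearly all actives have a fitted effect of over 40% in size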
Target sequence (P25779 123-467 limits assumed): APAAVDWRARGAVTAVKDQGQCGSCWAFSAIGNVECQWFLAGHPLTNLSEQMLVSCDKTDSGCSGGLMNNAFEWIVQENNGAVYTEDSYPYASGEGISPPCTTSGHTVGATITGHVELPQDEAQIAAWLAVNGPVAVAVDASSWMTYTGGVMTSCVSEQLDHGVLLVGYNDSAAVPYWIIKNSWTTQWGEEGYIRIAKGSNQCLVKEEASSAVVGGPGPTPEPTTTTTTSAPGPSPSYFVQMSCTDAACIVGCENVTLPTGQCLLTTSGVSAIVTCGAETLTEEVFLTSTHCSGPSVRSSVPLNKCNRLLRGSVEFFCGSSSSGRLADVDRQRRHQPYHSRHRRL
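Detergent-free condition (0.00005% Triton X-100) in acetate buffer pH 5.5 with DTT. 1.5 nM enzyme and compound were pre-mixed 15 min, then 2 uM Z-FR-AMC substrate added; reaction progress from fluorescence change between first and third reads (60 s).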
Cruzain inh Det = inhibitors of Trypanosoma cruzi cruzain with detergent; P25779; purified cruzain, Z-FR-AMC fluorescence, 0.01% Triton; Potency, µM, for inactives: max response, negative = inhibition, actives largely listed as inhibitors; actives 0.43% (n = 200,000);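 further: plate controls were neutral wells for no effect and buffer without enzyme for full effect; nearly all actives have a fitted effect of over 40% in size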
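Purified cruzain (1.5 nM final) was preincubated with compounds for 15 min at room temperature in 100 mM sodium acetate pH 5.5, 5 mM DTT, 0.01% Triton X-100. Reaction started with 2 uM Z-FR-AMC; AMC fluorescence change over 60 s gave activity.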
The depositor's hits bear a star; ? = inconclusive; ! = a repeat was not active. Only some compounds are listed: those with a hit (about 2.5% of all), similar ones and a draw of the others. The call rests on the fitted dose curve; in most records, active means well fitted curve in the direction sought with a large enough effect; inconclusive means small, poorly fitted or top-dose-only effect, or another doubt; inactive means no such curve, though single readings can be large; an effect the other way counts as inactive or inconclusive. Potency means the concentration at half of the fitted maximal effect.

SMILES	Cruzain noTriton	Cruzain inh Det
CCOC(=O)NC(=O)/C(C#N)=N\Nc1ccc(Cl)cc1	5µM*	-2%
COc1ccc(OC)c(Nc2nc(-c3cccs3)cs2)c1	?	-3%
Cc1c(C(=O)N(Cc2ccc(N(C)C)cc2)Cc2ccco2)oc2cc(Br)ccc12	-9%	-3%
Nc1nc(Nc2cccc(F)c2)nc2ccccc12	16µM*	?
Oc1ccc(Cc2nccc3cc(O)c(O)cc23)cc1O	2%	-1%
O=C(c1ccc2nc(-c3ccco3)c(-c3ccco3)nc2c1)N1CCN(c2ccccc2)CC1	-2%	?
Cc1ccc(CSc2ncc(Cl)c(C(=O)NCCc3ccc(S(N)(=O)=O)cc3)n2)cc1	15%	-5%
CN1CCN(c2ncc3nc(CCc4ccccc4)c(=O)n(C4CC4)c3n2)CC1	0%	-3%
COc1ccc(C2CC(c3ccccc3)=NN2c2ccc(N)cc2)cc1 (stereo unspecified)	20µM*	-10%
CCc1ccccc1NC(=O)c1nnn(Cc2ccc(Cl)cc2)c1N	-2%	-7%
COc1cc(NC(=O)CSc2nc3ccccc3n2-c2ccccc2)c(C)cc1[N+](=O)[O-]	7.9µM*	1%
Cc1ccccc1Nc1oc(-c2ccccc2)nc1-c1cccs1	-14%	0%
COc1ccc2c(c1)NC(c1cccnc1)=NC(c1ccc(F)cc1)=N2	10%	-2%
O=C(NNC(=O)c1cccs1)c1ccc(Br)o1	-15%	-19%
COc1ccc(C)cc1NC(=O)C(OC(=O)c1ccc(Cl)c(S(=O)(=O)N(C)c2ccccc2)c1)c1ccccc1 (stereo unspecified)	10µM*	3%
CCOc1ccc(C2Nc3cccc4cccc(c34)N2)cc1OC	-9%	-14%
CCc1ccc(NC(=O)CSc2nc3ccsc3c(=O)n2C(C)CC)cc1 (stereo unspecified)	-1%	-2%
CCOC(=O)c1ccc(N2C(=O)c3n[nH]c(-c4ccco4)c3C2c2cccc(O)c2)cc1 (stereo unspecified)	-14%	-17%
N#Cc1ccc(C23CC4(C2)[C@H](CN(Cc2ccc(-c5ccccc5)cc2)[C@@H]4c2ccccc2)C3c2ccccc2)cc1 (stereo partly specified)	13µM*	-4%
CCC(C)NC(=O)COC(=O)c1oc2ccccc2c1CSc1ccc(Cl)cc1 (stereo unspecified)	25µM*	-3%
CCN(CC)CCNC(=O)c1cc2c(=O)n(C)c3ccccc3c2n1C	1%	-17%
Cc1ccc(Nc2sc(C(=O)c3ccccc3)c(N)c2S(=O)(=O)c2ccccc2)c(C)c1	10µM*	-4%
Oc1c(I)cc(Cl)c2cccnc12	13µM*!	2%
CCCCC(=O)Nc1cccc(-c2nc3ccccc3s2)c1	-5%	-14%
O=C(Nc1ccc(F)c(Cl)c1)N1CCN(C(=O)c2nsc3ccccc23)CC1	4%	-8%
SMILES	Cruzain noTriton	Cruzain inh Det
Cc1nc(-c2ccc(F)cc2)sc1CCNC(=O)c1ccccc1C(F)(F)F	9%	-7%
Cc1cccc(N2CCN(C(=O)Cn3nc(Cc4cccnc4)c4ccccc4c3=O)CC2)c1C	?	-6%
O=C(COC(=O)CNC(=O)c1ccccc1)Nc1nc(-c2ccccc2)cs1	?	25µM*
O=C(c1ccc2c(c1)N(Cc1ccccc1)C(=O)c1ccccc1S2(=O)=O)N1CCc2ccccc21	?	-1%
COc1ccc2c(=O)c3c(=O)n(Cc4ccco4)c(C(C)C)nc3oc2c1	32µM*	?
CC(=O)NCC(=O)OCC(=O)c1ccccc1	-4%	7%
COc1ccccc1-c1cc(C(=O)Nc2cc(Cl)ccc2O)no1	-13%	-3%
Cc1ccc(NC(=O)CSc2nnc(-c3ccco3)c(-c3ccco3)n2)cc1	10µM*	25µM*
C[C@@H]1CC2(OC[C@]3(C)O[C@H]23)O[C@H]2C[C@@]3(C)[C@@H]4CC[C@H]5C(C)(C)C(O[C@@H]6OC[C@@H](O)[C@H](O)[C@H]6O)CC[C@@]56C[C@@]46CC[C@]3(C)[C@@H]12 (stereo partly specified)	?	-9%
CC(C)N(C(=O)CSc1nn2c(=O)c(C(C)(C)C)nnc2s1)c1ccccc1	19%	-6%
Cc1ccc(-c2nnc(Nc3cccc(Br)c3)c3ccccc23)cc1S(=O)(=O)N1CCN(C)CC1	-4%	1%
CCSc1nnc(NC(=O)CSc2nc3c(c(=O)n2-c2ccccc2OC)SCC3)s1	-28%	28µM*
COc1ccc(S(=O)(=O)Nc2cccc(-c3ccc(N4CCC(C)CC4)nn3)c2)cc1OC	11%	-8%
CC(=O)Nc1ccc(S(=O)(=O)NNC(=O)c2cc3c4ccccc4n(C)c3s2)cc1	-20%	22µM*
COc1ccc(N(C)S(=O)(=O)c2cccc(C(=O)Nc3ccc(OC)nc3)c2)cc1	8%	-2%
C=CCN(CC=C)S(=O)(=O)c1ccc(NC(=S)NC(=O)/C=C/c2cccc3ccccc23)cc1	4µM*	3%
COc1cccc(CNC(=O)c2cc(C)nc3c2c(C)nn3-c2cccc(F)c2)c1	1%	-5%
Cc1cccc(Cc2c(C)nc3nc(SCc4ccccc4F)nn3c2C)c1	?	-5%
Cc1nnc(N2CCN(c3ccccc3F)CC2)c2c1nnn2Cc1ccccc1Cl	2%	0%
Cc1cccc2c1-c1sc(C(=O)NCCc3ccc(Cl)cc3)cc1CO2	25µM*	-5%
CCOc1ccccc1-c1nc(-c2ccc(NC(=O)Cc3ccccc3OC)cc2)no1	25µM*	4%
O=C(/C=C/c1cccs1)N1CCN(c2ccccc2F)CC1	-6%	-6%
CC(/C=N\N1CCN(c2ccc(Cl)cc2)CC1)=C\c1ccccc1	7.9µM*	-6%
CCCCn1c(=O)c2oc3ccccc3c2n(Cc2ccc(OC)cc2)c1=O	-7%	1%
CCOC(=O)c1ccc(N2CCN(c3ccccc3F)CC2)c(NC(=O)Nc2ccc(Cl)c(Cl)c2)c1	2%	0%
SMILES	Cruzain noTriton	Cruzain inh Det
Clc1ccc(CSc2nc3ncccc3[nH]2)cc1	-12%	-2%
CCOc1ccccc1CNC(=O)Cn1nc(C)c2nn(-c3ccc(Cl)cc3)c(C)c2c1=O	6%	2%
CCCCCn1c(CCCNC(=O)c2ccc(Cl)cc2)nc2ccccc21	?	-8%
C[C@@]12CCC(=O)C=C1CC[C@H]1C2[C@@H](O)C[C@]2(C)[C@@H]1CC[C@@]2(O)C(=O)CO (stereo partly specified)	-4%	3%
O=C(CNC(=O)C(c1ccccc1)c1ccccc1)OCC(=O)c1cccs1	13µM*	20µM*
COC(=O)c1cccc(Nc2c(-c3ccc(OC)cc3)nc3nc[nH]n23)c1	-3%	-3%
Cc1ccc2nc(COc3ccccc3NC(=O)c3ccccc3F)cc(=O)n2c1	-12%	3%
CCn1c(-c2ccc(-c3ccccc3)cc2)c[nH]c1=S	10µM*	5%
O=C(NC(=O)c1cccc(F)c1)Nc1ccc(-c2cc(C(F)(F)F)nn2-c2ccccc2)cc1	0%	-1%
Cc1cccc(NC(=O)c2ccc(CNS(=O)(=O)c3ccc4c(c3)C(C)(C)C(=O)N4C)cc2)c1	24%	-5%
CCc1nn(-c2ccccc2)c(N)c1C#N	10%	2%
COc1ccc(-c2nn(-c3cccc(F)c3)c3c2cnc2cc(OC)c(OC)cc23)cc1	0%	2%
Cc1ccc(-n2nc3c(c2NC(=O)c2ccc4c(c2)OCO4)CS(=O)C3)cc1 (stereo unspecified)	-5%	-3%
